# Data as given in PubChem BioAssay AID1508601 (ICCB-Longwood Screening Facility, Harvard Medical School, 2020).
# Among all 5,700 compounds or so, about 85 (1%) were called active. Rule as the data show it: active = p53-positive nuclei above about 36% (passing the limit was not always enough); inactive = the rest. Shown is part of a subset that was picked to be rich in actives.
# Key:
# [1] = nuclear p53 accumulation, HPV+ cells – imaging, p53-positive nuclei imaging, 24 h, 48 h (AID 1508601); conditions: 24/48 h
# [2] = target: Cellular tumor antigen p53 (Homo sapiens) (UniProt P04637); assay: as above; conditions: 24/48 h, stronger effect = higher value
# Chain of Cellular tumor antigen p53 (Homo sapiens) (P04637 whole entry, looked up): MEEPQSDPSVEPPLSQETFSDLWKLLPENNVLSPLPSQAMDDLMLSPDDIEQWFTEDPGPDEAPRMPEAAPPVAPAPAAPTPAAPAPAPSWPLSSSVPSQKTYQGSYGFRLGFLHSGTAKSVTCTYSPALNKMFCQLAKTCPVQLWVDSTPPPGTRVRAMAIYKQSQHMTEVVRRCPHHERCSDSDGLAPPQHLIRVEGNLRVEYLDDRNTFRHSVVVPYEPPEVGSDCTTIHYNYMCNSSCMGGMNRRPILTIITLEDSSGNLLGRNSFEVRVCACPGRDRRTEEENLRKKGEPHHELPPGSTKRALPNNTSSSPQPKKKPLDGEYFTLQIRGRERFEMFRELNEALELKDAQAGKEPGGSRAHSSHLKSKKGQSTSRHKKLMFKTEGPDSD
# [3] = measured here: cell number at 24 h, Library stock concentration: 3.33 mM
# [4] = measured here: cell number at 48 h, Library stock concentration: 3.33 mM
# [5] = Library stock concentration: 3.33 mM
# [6] = measured here: p53 positive nuclei at 24 h, Library stock concentration: 3.33 mM
# [7] = measured here: cell number at 24 h, concentration not given here
# [8] = measured here: cell number at 48 h, concentration not given here
# [9] = measured here: p53 positive nuclei at 24 h, concentration not given here
# [10] = measured here: cell number at 24 h, Library stock concentration: 10 mM
# [11] = measured here: cell number at 48 h, Library stock concentration: 10 mM
# [12] = Library stock concentration: 10 mM
# [13] = measured here: p53 positive nuclei at 24 h, Library stock concentration: 10 mM
compound,measurement,setting,value
CC(C)C(C(=O)Nc1ccc(C(=O)NO)cc1)c1ccccc1 (stereo not drawn),"nuclei count, normalised",[1]; [3],45.5%
same,"nuclei count, normalised",[1]; [4],32%
same,"p53-positive nuclei, normalised",[2]; [5],48.1% (active)
same,"p53-positive nuclei, normalised",[2]; [6],50.4%
COc1ccc(F)cc1-c1cnn(CC(=O)Nc2cc(C)nn2C)c1,"nuclei count, normalised",[1]; [7],95.8%
same,"nuclei count, normalised",[1]; [8],92.9%
same,"p53-positive nuclei, normalised",[2]; concentration not given here,0.158% (inactive)
same,"p53-positive nuclei, normalised",[2]; [9],-0.0647%
CCCCC/C=C/C/C=C/CCCCCCCC(=O)O,"nuclei count, normalised",[1]; [7],108%
same,"nuclei count, normalised",[1]; [8],108%
same,"p53-positive nuclei, normalised",[2]; concentration not given here,-0.00219% (inactive)
same,"p53-positive nuclei, normalised",[2]; [9],-0.0851%
Cc1cc(OCc2nnc(SC3CCCC3)n2-c2cccnc2)ccc1-c1ccc(S(C)(=O)=O)cc1,"nuclei count, normalised","[1]; measured here: cell number at 24 h, Library stock concentration: 46 uM",107%
same,"nuclei count, normalised","[1]; measured here: cell number at 24 h, Library stock concentration: 278 uM",112%
same,"nuclei count, normalised","[1]; measured here: cell number at 24 h, Library stock concentration: 1.67 mM",74.2%
same,"nuclei count, normalised",[1]; [3],78.3%
same,"nuclei count, normalised",[1]; [10],53.9%
same,"nuclei count, normalised","[1]; measured here: cell number at 48 h, Library stock concentration: 46 uM",114%
same,"nuclei count, normalised","[1]; measured here: cell number at 48 h, Library stock concentration: 278 uM",110%
same,"nuclei count, normalised","[1]; measured here: cell number at 48 h, Library stock concentration: 1.67 mM",69.2%
same,"nuclei count, normalised",[1]; [4],66.8%
same,"nuclei count, normalised",[1]; [11],36.2%
same,"p53-positive nuclei, normalised",[2]; Library stock concentration: 46 uM,-0.268% (inactive)
same,"p53-positive nuclei, normalised",[2]; Library stock concentration: 278 uM,-0.012% (inactive)
same,"p53-positive nuclei, normalised",[2]; Library stock concentration: 1.67 mM,2.41% (inactive)
same,"p53-positive nuclei, normalised",[2]; [5],3.08% (inactive)
same,"p53-positive nuclei, normalised",[2]; [12],57.1% (active)
same,"p53-positive nuclei, normalised","[2]; measured here: p53 positive nuclei at 24 h, Library stock concentration: 46 uM",-0.152%
same,"p53-positive nuclei, normalised","[2]; measured here: p53 positive nuclei at 24 h, Library stock concentration: 278 uM",-0.153%
same,"p53-positive nuclei, normalised","[2]; measured here: p53 positive nuclei at 24 h, Library stock concentration: 1.67 mM",1.05%
same,"p53-positive nuclei, normalised",[2]; [6],0.345%
same,"p53-positive nuclei, normalised",[2]; [13],46.4%
CC(NC(=O)c1cc(Cl)ccc1Oc1ccc(F)cc1)c1ccc(C(=O)O)cc1 (stereo not drawn),"nuclei count, normalised","[1]; measured here: cell number at 24 h, Library stock concentration: 80 uM",115%
same,"nuclei count, normalised","[1]; measured here: cell number at 24 h, Library stock concentration: 400 uM",119%
same,"nuclei count, normalised","[1]; measured here: cell number at 24 h, Library stock concentration: 2 mM",117%
same,"nuclei count, normalised",[1]; [10],107%
same,"nuclei count, normalised","[1]; measured here: cell number at 48 h, Library stock concentration: 80 uM",117%
same,"nuclei count, normalised","[1]; measured here: cell number at 48 h, Library stock concentration: 400 uM",115%
same,"nuclei count, normalised","[1]; measured here: cell number at 48 h, Library stock concentration: 2 mM",114%
same,"nuclei count, normalised",[1]; [11],108%
same,"p53-positive nuclei, normalised",[2]; Library stock concentration: 80 uM,0.0152% (inactive)
same,"p53-positive nuclei, normalised",[2]; Library stock concentration: 400 uM,-0.136% (inactive)
same,"p53-positive nuclei, normalised",[2]; Library stock concentration: 2 mM,-0.0948% (inactive)
same,"p53-positive nuclei, normalised",[2]; [12],-0.00827% (inactive)
same,"p53-positive nuclei, normalised","[2]; measured here: p53 positive nuclei at 24 h, Library stock concentration: 80 uM",-0.00172%
same,"p53-positive nuclei, normalised","[2]; measured here: p53 positive nuclei at 24 h, Library stock concentration: 400 uM",-0.0227%
same,"p53-positive nuclei, normalised","[2]; measured here: p53 positive nuclei at 24 h, Library stock concentration: 2 mM",-0.0802%
same,"p53-positive nuclei, normalised",[2]; [13],-0.136%
